The list is not random: actives were taken first. Their share in the collection is about 2.1%.
PAX8 reporter = inhibitors of PAX8 transcriptional activity in RMG-I cells. inhibition, % at 12.6 µM. 360,000 tested, 1.2% active. RMG-I TPO-luciferase reporter, SteadyGlo, 24 h;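 active = mean replicate inhibition at least 60% with every replicate also reaching 60%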;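 note: luciferase light reporting Pax8 driven TPO promoter activity; plate controls were median of neutral control wells for no effect and mitoxantrone controls for full effect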
HIF-2a inh = HIF-2a inhibition. 786-0 RCC cells HIF-2a reporter, luciferase luminescence, overnight. inhibition, % at 18.8 µM. 360,000 tested, 0.72% active. AID 624352;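 active = inhibition of the luminescence signal of 40% or more relative to plate controls, in a single-dose primary screen at 18.75 µM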
EWS-Fli inh = inhibitors of EWS/Fli oncoprotein transcriptional activity. A673 NR0B1-luciferase reporter, viability-normalised. AID 651661. inhibition, % at 12.6 µM. 350,000 tested, 0.67% active;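 active = mean inhibition of at least 50% after viability correction, with every replicate also passing that limit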;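 note: firefly luciferase signal divided by Alamar Blue viability fluorescence both relative to DMSO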
KKLEB cytotox = CF airway cell cytotoxicity counter-screen | KKLEB CF airway cells viability, ATPlite luminescence, overnight; hits give low values; cells stimulated with P. aeruginosa culture filtrate | 360,000 tested, 0.36% active | activity change (cytotoxicity), % at 5 µM;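 active = corrected activity change at or below -50% at 5 µM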
CF NFkB inh = blocks PAF-induced NF-kB reporter in cystic fibrosis cells; inhibition, % at 5 µM; KKLEB NF-kB-GFP reporter, GFP fluorescence overnight; 360,000 tested, 0.86% active;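 active = at least 50% inhibition at 5 µM, scaled per plate between neutral and stimulator controls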;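 note: PAF is a Pseudomonas aeruginosa culture filtrate used as stimulus; plate controls were PAF-stimulated DMSO wells for no effect and unstimulated DMSO wells for full effect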
CF NFkB inh conf = confirmation of cystic fibrosis induced NF-kB inhibitors | shares compounds with CF NFkB inh | KKLEB CF airway cells, PAF-induced NF-kB-GFP fluorescence, overnight | inhibition, % at 5 µM | 1,300 tested, 64% active | AID 602472; in the data active = inhibition above about 40%;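 note: stimulus PAF is a Pseudomonas aeruginosa filtrate and not platelet activating factor; plate controls were DMSO wells with stimulus for no effect and unstimulated DMSO wells for full effect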
Active calls of the source: *; / = no result given.

SMILES	PAX8 reporter	HIF-2a inh	EWS-Fli inh	KKLEB cytotox	CF NFkB inh	CF NFkB inh conf
CCC(=O)N1CC2(C1)CN(Cc1ccccc1Cl)[C@H](CO)c1[nH]c3cc(OC)ccc3c12	/	/	-3	/	/	/
Nc1nc(/C=C/c2cccnc2)nc(-c2ccccc2O)n1	44	-48	14	-11	91*	75*
CCOC(=O)c1cc(C)n(CCc2ccccc2)c1C	/	-126	/	-1	23	/
Oc1ccc(C[C@H]2CN([C@@H](Cc3ccc(O)cc3)CN3CCC[C@@H]3CN3C(=S)NC[C@@H]3Cc3ccccc3)C(=S)N2CC2CCCCCC2)cc1	89*	-29	34	-36	58*	20
c1nc(NCc2ccc3c(c2)OCO3)c2cc(-c3ccc4c(c3)OCCO4)ccc2n1	49	-6	9	8	10	/
Cc1ccsc1CN(C)c1ncnc2ccc(-c3ccoc3)cc12	-3	2	0	-16	84*	97*
Cc1noc2ncnc(Sc3ccc(Cl)cc3)c12	/	34	/	-12	36	/
CC(C)C#Cc1cnc2c(c1)C(=O)N([C@H](C)CO)C[C@H](C)[C@H](CN(C)C(=O)Nc1ccc(F)cc1)O2	/	/	34	/	/	/
COc1ccc2c3c(n(C)c2c1)[C@H](CO)N(C(=O)C1CCCC1)CC31CCN(CC2CCCC2)CC1	-13	/	6	/	/	/
CC(=O)c1sc(NC(=O)CCS(=O)(=O)c2ccc(C)cc2)nc1C	85*	13	5	-15	56*	38
CNc1ccc(/C=C2\COc3ccccc3C2=O)cc1[N+](=O)[O-]	/	-163	/	-25	35	/
COc1ccc(-c2cn(-c3ccc(Cl)cc3)c3[n+]2CCCCC3)cc1	40	16	9	1	-3	/
Cn1nc(C(=O)NCC(=O)Nc2ccc(F)c(F)c2F)c2ccccc2c1=O	-12	0	-10	-4	0	/
C[C@@H]1CCCCO[C@H](CN(C)C(=O)Nc2ccc(C(F)(F)F)cc2)[C@@H](C)CN([C@H](C)CO)C(=O)c2cc(NS(=O)(=O)c3ccc(Cl)cc3)ccc2O1	48	/	-1	/	/	/
C=C1CCC[C@]2(C)C[C@H]3OC(=O)C(CNC(C)(CO)CO)[C@H]3CC12 (stereo not given in full)	3	19	4	-18	75*	27
Cc1cnc(NC(=O)CCCc2nc3ccccc3s2)s1	/	-42	/	16	84*	89*
Cc1cccc(CNc2ncnc3ccc(-c4ccoc4)cc23)c1	3	6	-4	-3	70*	87*
CCCNC(=O)N1CC2(CCN(C(=O)CN(C)C)CC2)c2c(n(C)c3cc(OC)ccc23)[C@@H]1CO	-16	/	-7	/	/	/
COc1ccc2c3c(n(C)c2c1)[C@@H](CO)N(C(=O)NC(C)C)CC31CCN(CC2CCCC2)CC1	-18	/	3	/	/	/
C[C@@H]1CCCCO[C@H](CN(C)Cc2ccc(Cl)c(Cl)c2)[C@@H](C)CN([C@H](C)CO)C(=O)c2cc(NS(=O)(=O)c3cccs3)ccc2O1	-22	/	-6	/	/	/
CCOc1ccc2nc(NC(=O)c3cccc(N4C(=O)CCC4=O)c3)sc2c1	-21	-79	-2	-13	-23	/
O=C1CCC(N2C(=O)c3ccccc3C2=O)C(=O)N1 (stereo not given)	3	-6	-3	18	76*	12
CCC(=O)N1CCN(c2ccc(Cl)cc2NC(=O)c2ccc([N+](=O)[O-])o2)CC1	27	-7	27	-12	6	/
Nc1cccc2c1C(=O)N(C(=O)/C=C/c1cccc(F)c1)C2=O	-12	14	14	-9	52*	-11
C[C@@H]1CCCCO[C@@H](CN(C)C(=O)c2ccncc2)[C@@H](C)CN([C@H](C)CO)C(=O)c2cc(NS(=O)(=O)c3ccc(Cl)cc3)ccc2O1	1	/	-2	/	/	/
SMILES	PAX8 reporter	HIF-2a inh	EWS-Fli inh	KKLEB cytotox	CF NFkB inh	CF NFkB inh conf
Cc1ccc(S(=O)(=O)Nc2ccc3c(c2)C(=O)N([C@H](C)CO)C[C@H](C)[C@@H](CN(C)S(=O)(=O)c2cccs2)OCCCC[C@H](C)O3)cc1	77*	/	8	/	/	/
Nc1cccc2c1C(=O)N(C(=O)/C=C/c1cccc(Br)c1)C2=O	1	12	-1	22	56*	-67
NC(=O)CC(NC(=O)c1ccc(Br)cc1)c1ccc(N2CCN(c3ccccn3)CC2)c([N+](=O)[O-])c1 (stereo not given)	-3	-4	5	-12	8	/
CCCSc1nnc(Sc2nnnn2-c2ccccc2)s1	/	37	/	-35	56*	18
Clc1ccccc1C1=Nn2c(nnc2-c2ccncc2)SC1	/	2	/	-11	78*	94*
O=C(NCc1ccccn1)C1CCCN(S(=O)(=O)c2cc(Cl)ccc2Cl)C1 (stereo not given)	/	10	/	-34	87*	34

Compound activity as filed in PubChem.
